Screening data as filed in PubChem BioAssay.
A selection: hits, their analogues and other compounds. The true share with any hit is near 2.1%.
ROS inducer – cancer cell ROS induction; U2OS ROS induction, H2DCF-DA fluorescence; ROS induction (% of piperlongumine), % at 10 µM; 46,000 tested, 2% active; in the data active = ROS induction above about 79%, passing the limit was not always enough; inconclusive = no clear call, values can overlap the other calls
YB-1 expr inh – YB-1 expression inhibition; U2OS, qRT-PCR YB-1 vs CDIP delta delta Cp, 16 h; stronger effect = higher value; zero = DMSO, each unit about twofold; delta delta Cp (YB-1 minus CDIP) (no concentration beside the values); 30,000 tested, 0.37% active;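 active = delta delta Cp rounded down to an integer at or above 3, about 3 SD of DMSO wells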;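 note: higher means less YB-1 transcript or more CDIP transcript relative to DMSO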
Hits are given with their value.

Screening O=C(CCCCCC(=O)N/N=C/c1c[nH]c2ccccc12)NO returned YB-1 expr inh inactive.
`C=CCN(C(=O)CSc1nc2c(sc3ccccc32)c(=O)n1Cc1cccnc1)c1ccccc1` gave ROS inducer 154.
For C[C@@H]1CN([C@H](C)CO)C(=O)c2cc(NC(=O)Nc3ccc(C(F)(F)F)cc3)ccc2O[C@H]1CN(C)C(=O)Nc1ccc2c(c1)OCO2 the results were ROS inducer inactive and YB-1 expr inh inactive.
COc1ccc(CSc2nnc(SCc3ccc(C(=O)O)cc3)s2)cc1 was read as ROS inducer inactive.
For CCOC(=O)c1sc(SC)c2c1CC(c1ccc(OC)cc1)CC2=O (stereo not drawn) the results were ROS inducer 136 and YB-1 expr inh inactive.
Screening O=C(Cn1ncn2c(cc3ccccc32)c1=O)NCc1ccc(Cl)cc1 returned ROS inducer inactive.
For Cc1ccc(S(=O)(=O)N(C)C[C@@H]2Oc3ccc(NS(=O)(=O)c4ccc(Cl)cc4)cc3CC(=O)N([C@H](C)CO)C[C@H]2C)cc1 the results were ROS inducer inactive and YB-1 expr inh inactive.
For N#Cc1cc2c(nc1SCCS(=O)(=O)c1nc3ccccc3s1)CCCC2 the results were ROS inducer inactive.
C[C@@H]1CN([C@@H](C)CO)C(=O)c2cc(NC(=O)Nc3ccc4c(c3)OCO4)ccc2O[C@@H]1CN(C)C(=O)Nc1ccc(C(F)(F)F)cc1 was read as ROS inducer 227 and YB-1 expr inh inactive.
`COc1cc(C2CSc3nc4sc5c(c4c(=O)n32)CCCC5)cc(Cl)c1O` (stereo not drawn) gave ROS inducer inactive.
`CCN1/C(=C/C2=CC(=O)CC(C)(C)C2)Sc2ccccc21` gave ROS inducer 164 and YB-1 expr inh inactive.
COC(=O)COc1ccc(NC(=O)c2ccc(OC)c([N+](=O)[O-])c2)cc1 was read as ROS inducer 118.
Screening Cc1cccc(-n2ncc3c(Nc4ccc(-c5ccccc5)cc4)ncnc32)c1 returned ROS inducer inactive.
For Cc1[nH]n(-c2ccccc2)c(=O)c1/C=C1\C=NN=C1c1ccccc1 the results were ROS inducer 106 and YB-1 expr inh inactive.
`COc1ccc(CSc2nnc(CSc3cccs3)n2C)cc1` gave ROS inducer 87 and YB-1 expr inh inactive.
`C[C@H](CO)N1C[C@H](C)[C@H](CN(C)Cc2ccc(F)cc2)Oc2ncc(-c3cccc(C(F)(F)F)c3)cc2C1=O` gave ROS inducer 77 and YB-1 expr inh inactive.
`C[C@@H]1CN([C@H](C)CO)C(=O)Cc2cc(NC(=O)Cc3cn(C)c4ccccc34)ccc2O[C@@H]1CN(C)CC1CC1` gave ROS inducer 124 and YB-1 expr inh inactive.
`COc1ccc(Cl)cc1NS(C)(=O)=O` gave ROS inducer inactive.
CN(c1ccc(Cl)cc1)S(=O)(=O)c1cccc(C(=O)Nc2ccccc2)c1 was read as ROS inducer inactive.
Screening C[C@H](CO)N1C[C@H](C)[C@H](CN(C)C(=O)Nc2ccc(F)cc2)Oc2ncc(-c3cccc(C(F)(F)F)c3)cc2C1=O returned ROS inducer 91 and YB-1 expr inh inactive.
C[C@H](CO)N1C[C@H](C)[C@H](CN(C)Cc2ccc(Oc3ccccc3)cc2)Oc2ccc(NC(=O)Cc3cn(C)c4ccccc34)cc2CC1=O was read as ROS inducer inactive and YB-1 expr inh inactive.
Screening Cc1ccccc1CSCC(=O)NCc1ccccc1 returned ROS inducer inactive.
For C/C(=N\O)c1cc(-c2ccccc2)c(C(F)(F)F)s1 the results were ROS inducer inactive.
`C=CCn1cc(C=C2C(=O)OC3(CCCC3)OC2=O)c2ccccc21` gave ROS inducer inactive.
For c1ccc(COc2c3c(nc4ccccc24)CCCC3)cc1 the results were ROS inducer inactive.
CC(=O)Nc1ccccc1NC(=O)COc1ccc([N+](=O)[O-])cc1 was read as ROS inducer inactive.
For COC(CNC(=O)c1oc2ccc3c(c2c1C)C=CC(C)(C)O3)OC the results were ROS inducer inactive.
C[C@H](CO)N1C[C@H](C)[C@H](CN(C)C(=O)Nc2ccccc2)Oc2ncc(-c3cc4ccccc4o3)cc2C1=O was read as ROS inducer 153 and YB-1 expr inh inactive.
For CCCc1c(C(=O)NC2CCN(C(=O)OCC)CC2)cnn1-c1ccccc1 the results were ROS inducer inactive.
For CS/C(NCC1CC1)=C(/C#N)C(=O)c1ccc(Cl)cc1 the results were ROS inducer 196 and YB-1 expr inh inactive.
CCOC(=O)c1ccc2nc(C(F)(F)F)nc(NCc3ccc(Cl)cc3)c2c1 was read as ROS inducer inactive and YB-1 expr inh inactive.
CCOc1ccc(C(=O)NC(C)c2ccccc2)cc1 (stereo not drawn) was read as ROS inducer inactive.
Cc1ccc(S(=O)(=O)c2cc3c(=O)n4ccccc4nc3n(Cc3ccccc3)c2=N)cc1 was read as ROS inducer inactive.
`Cc1ccc(/C=c2\sc3ncnn3c2=O)o1` gave ROS inducer inactive.
O=C(Oc1nnc(SCCS(=O)(=O)c2ccc(F)cc2)n1C1CC1)c1cccs1 was read as ROS inducer inactive.
C[C@@H]1CCCCO[C@@H](CN(C)S(=O)(=O)c2ccc(F)cc2)[C@@H](C)CN([C@H](C)CO)C(=O)c2cc(NC(=O)Nc3ccc(F)cc3)ccc2O1 was read as ROS inducer inactive and YB-1 expr inh inactive.
For CC(C)(C)c1ccc(NC(=O)/C=C/c2ccc(-c3cccs3)s2)cc1 the results were ROS inducer inactive.
CS/C(NC1CCCCC1)=C(/C#N)S(=O)(=O)c1ccc(Cl)cc1 was read as ROS inducer inactive and YB-1 expr inh inactive.
CCN1/C(=C\C(=S)Nc2ccccc2)Sc2ccccc21 was read as ROS inducer inactive and YB-1 expr inh inactive.
C[C@H]1CN([C@@H](C)CO)C(=O)Cc2cc(NC(=O)Cc3cn(C)c4ccccc34)ccc2O[C@H]1CN(C)CC1CCCCC1 was read as ROS inducer inactive and YB-1 expr inh inactive.
`CCC(Sc1nnnn1-c1ccccc1)C(=O)Nc1sc2c(c1C#N)CCCC2` (stereo not drawn) gave ROS inducer 95 and YB-1 expr inh inactive.
Screening O=c1[nH]c(SC/C=C/c2ccccc2)nc2sc3c(c12)CCC3 returned ROS inducer inactive.
